Data reported in PubChem BioAssay (Tox21).
A number with no mark means an inactive call. Inconclusive results are not listed. Where a call stands in place of a potency, no number is given. Activity calls are given as the source filed them. Unless noted, calls follow the shape of the dose curve; as a rule, active = well fitted curve in the direction sought with a large enough effect in the repeat runs; inconclusive = weak or mixed curves; inactive = no such curve, though single readings can be large; an effect the other way counts as inactive or inconclusive.

Columns and labels:
[1] = qHTS assay to identify small molecule agonists of the TGF-beta/Smad signaling pathway (AID 1346859; active = well fitted activation curve with a large enough effect in the signal ratio in the repeat runs, not every such curve was filed as active; the % refers to the signal ratio; also: series mostly up to about 77 µM)
Method in brief: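 Screening used HEK 293T SBE-bla cells at 4,000/well. Test agents: 5 hr, 37 C. Detection: FRET substrate, 2 hr RT, then excitation 405 nm with emissions at 460 and 530 nm.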

[2] = Human pregnane X receptor (PXR) small molecule agonists, qHTS cell viability counter screen (AID 1346977); also: nearly all actives have a fitted effect of over 50% in size
Method in brief: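 In each well, the PXR reporter HepG2 line was checked for viability: CellTiter-Fluor reagent added 23hr post-dosing, fluorescence read after 1hr incubation at 37C.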

[3] = Caspase-3/7 induction in HepG2 cells by small molecules, qHTS assay (AID 1346978); also: nearly all actives have a fitted effect of over 15% in size
Method in brief: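 Wild-type HepG2 cells (2,000/well) were settled 5 h at 37 C, 5% CO2, then exposed to compounds in DMSO for 17 h. Caspase-3/7 activity was read by luminescence 30 min after adding Caspase-Glo 3/7 reagent at room temperature.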

[4] = Caspase-3/7 induction in CHO-K1 cells by small molecules, qHTS cell viability counter screen (AID 1346979); also: nearly all actives have a fitted effect of over 35% in size
Method in brief: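 Following a 5hr settling period, CHO-K1 cells at 1,500 per well received DMSO-dissolved compounds. Cell viability was quantified 16hr later by CellTiter-Fluor fluorescence, measured after 1hr with reagent at 37C.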

[5] = Caspase-3/7 induction in CHO-K1 cells by small molecules, qHTS assay (AID 1346980); also: nearly all actives have a fitted effect of over 15% in size
Method in brief: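 Wild-type cells were seeded at 1,500 per well and settled 5 hr at 37 C, 5% CO2, then exposed to DMSO-dissolved compounds for 17 hr. Caspase-Glo 3/7 reagent was added, and luminescence was read after 30min at room temperature.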

[6] = Caspase-3/7 induction in HepG2 cells by small molecules, qHTS cell viability counter screen (AID 1346981); also: series mostly up to about 92 µM; nearly all actives have a fitted effect of over 30% in size
Method in brief: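 HepG2, WT, 2,000 cells/well; 5 hr pre-incubation 37 C/5% CO2; compound pin-transferred from DMSO; 16 hr exposure; CellTiter-Fluor, 1 hr; fluorescence read.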

[7] = biological target: Nuclear receptor subfamily 1 group I member 2 (Homo sapiens) (UniProt O75469); experiment: Human pregnane X receptor (PXR) small molecule agonists, qHTS assay (AID 1346982); also: nearly all actives have a fitted effect of over 35% in size; also: potency is read from the fitted curve at half-maximal effect
Sequence of Nuclear receptor subfamily 1 group I member 2 (Homo sapiens) (O75469 whole entry, looked up): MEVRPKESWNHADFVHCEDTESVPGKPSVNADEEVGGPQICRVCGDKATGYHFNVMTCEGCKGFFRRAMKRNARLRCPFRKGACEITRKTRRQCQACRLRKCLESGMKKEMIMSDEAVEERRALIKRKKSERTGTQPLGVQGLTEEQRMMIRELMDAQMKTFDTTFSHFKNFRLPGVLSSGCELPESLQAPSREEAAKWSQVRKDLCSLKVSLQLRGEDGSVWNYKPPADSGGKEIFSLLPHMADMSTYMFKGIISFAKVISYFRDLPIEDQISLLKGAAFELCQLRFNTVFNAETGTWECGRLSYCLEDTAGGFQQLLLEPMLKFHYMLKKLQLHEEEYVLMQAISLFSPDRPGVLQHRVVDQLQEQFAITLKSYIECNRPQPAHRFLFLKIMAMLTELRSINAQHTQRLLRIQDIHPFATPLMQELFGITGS
Method in brief: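 Luciferase signal from ONE-Glo (30 min, room temperature) measured activation of hPXR-driven CYP3A4 reporter expression in PXR-Luc HepG2 cells treated with compounds for 24 hr at 37 C.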

[8] = biological target: Cytochrome P450 2D6 (Homo sapiens) (UniProt P10635); experiment: Cytochrome P450 Family 2 Subfamily D Member 6 (CYP2D6) small molecule antagonists: luciferase reporter qHTS assay (AID 1671196); also: nearly all actives have a fitted effect of over 50% in size; also: potency is read from the fitted curve at half-maximal effect
Sequence of Cytochrome P450 2D6 (Homo sapiens) (P10635 whole entry, looked up): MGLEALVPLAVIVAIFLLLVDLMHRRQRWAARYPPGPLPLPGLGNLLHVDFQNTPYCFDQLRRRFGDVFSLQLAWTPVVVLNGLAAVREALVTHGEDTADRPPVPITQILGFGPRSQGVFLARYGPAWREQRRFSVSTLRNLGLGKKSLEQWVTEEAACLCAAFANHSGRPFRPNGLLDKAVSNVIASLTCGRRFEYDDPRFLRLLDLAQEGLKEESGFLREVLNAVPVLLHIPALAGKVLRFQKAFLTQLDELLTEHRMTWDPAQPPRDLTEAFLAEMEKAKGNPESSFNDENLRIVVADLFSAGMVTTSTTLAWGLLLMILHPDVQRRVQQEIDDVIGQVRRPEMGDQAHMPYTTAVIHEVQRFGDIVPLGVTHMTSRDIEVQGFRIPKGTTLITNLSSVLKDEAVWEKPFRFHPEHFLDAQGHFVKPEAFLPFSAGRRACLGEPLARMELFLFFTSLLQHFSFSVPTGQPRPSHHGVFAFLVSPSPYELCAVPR
Method in brief: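 Read-out is luminescence from luciferin formed by CYP2D6 turnover of a proluciferin substrate, recorded as relative luminescence units. Reactions ran 1 h at room temperature after NADPH regeneration solution was added.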

[9] = biological target: Cytochrome P450 2C19 (Homo sapiens) (UniProt P33261); experiment: Cytochrome P450 Family 2 Subfamily C Member 19 (CYP2C19) small molecule antagonists: luciferase reporter qHTS assay (AID 1671197); also: nearly all actives have a fitted effect of over 65% in size; also: potency is read from the fitted curve at half-maximal effect
Sequence of Cytochrome P450 2C19 (Homo sapiens) (P33261 whole entry, looked up): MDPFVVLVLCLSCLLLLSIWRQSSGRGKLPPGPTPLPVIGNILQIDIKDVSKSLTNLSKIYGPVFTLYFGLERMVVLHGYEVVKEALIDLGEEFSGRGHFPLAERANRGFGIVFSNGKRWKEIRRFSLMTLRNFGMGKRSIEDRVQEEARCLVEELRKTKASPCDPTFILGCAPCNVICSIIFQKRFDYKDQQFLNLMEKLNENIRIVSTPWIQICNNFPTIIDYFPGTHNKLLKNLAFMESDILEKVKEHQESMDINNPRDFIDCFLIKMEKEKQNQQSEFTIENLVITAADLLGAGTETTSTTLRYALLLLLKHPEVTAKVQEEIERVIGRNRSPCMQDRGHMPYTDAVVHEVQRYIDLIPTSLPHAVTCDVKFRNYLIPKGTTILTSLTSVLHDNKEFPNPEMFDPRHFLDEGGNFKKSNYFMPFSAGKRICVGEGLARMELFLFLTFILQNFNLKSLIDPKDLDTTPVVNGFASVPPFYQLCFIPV
Method in brief: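 Light output is proportional to CYP2C19 activity: proluciferin substrate is converted to luciferin, then detected by a luciferin detection reagent that also stops the 1 h, 37C NADPH-driven reaction. Ketoconazole serves as positive control.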

[10] = biological target: Cytochrome P450 2C9 (Homo sapiens) (UniProt P11712); experiment: Cytochrome P450 Family 2 Subfamily C Member 9 (CYP2C9) small molecule antagonists: luciferase reporter qHTS assay (AID 1671198); also: nearly all actives have a fitted effect of over 50% in size; also: potency is read from the fitted curve at half-maximal effect
Sequence of Cytochrome P450 2C9 (Homo sapiens) (P11712 whole entry, looked up): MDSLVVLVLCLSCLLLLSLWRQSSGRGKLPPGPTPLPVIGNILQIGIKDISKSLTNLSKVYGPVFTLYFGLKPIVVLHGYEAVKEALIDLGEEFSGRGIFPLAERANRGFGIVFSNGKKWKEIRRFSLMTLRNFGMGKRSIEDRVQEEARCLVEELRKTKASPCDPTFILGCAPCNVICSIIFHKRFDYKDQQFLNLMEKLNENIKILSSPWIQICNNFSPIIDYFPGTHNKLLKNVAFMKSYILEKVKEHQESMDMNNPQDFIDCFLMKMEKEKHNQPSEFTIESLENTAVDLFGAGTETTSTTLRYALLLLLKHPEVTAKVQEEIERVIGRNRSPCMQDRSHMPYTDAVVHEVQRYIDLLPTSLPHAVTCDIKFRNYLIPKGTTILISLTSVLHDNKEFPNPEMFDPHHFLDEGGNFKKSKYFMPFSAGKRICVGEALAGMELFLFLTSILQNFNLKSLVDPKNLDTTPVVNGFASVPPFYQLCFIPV
Method in brief: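 CYP2C9 activity was measured with a P450-Glo proluciferin substrate. Enzyme–substrate mix was held with compound for 10 min at room temperature, then NADPH regeneration solution was added for 1 h at 37C. Luciferin product was read as luminescence.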

[11] = biological target: Voltage-gated inwardly rectifying potassium channel KCNH2 (Homo sapiens) (UniProt Q12809); experiment: Human Ether-a-go-go-Related Gene (hERG) channel small molecule antagonists: fluorescence cell-based qHTS assay (AID 1671200);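 also: hERG-expressing U2OS cells given a thallium stimulus after FluxOR II dye loading; series mostly up to about 77 µM; nearly all actives have a fitted effect of over 50% in size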
Sequence of Voltage-gated inwardly rectifying potassium channel KCNH2 (Homo sapiens) (Q12809 whole entry, looked up): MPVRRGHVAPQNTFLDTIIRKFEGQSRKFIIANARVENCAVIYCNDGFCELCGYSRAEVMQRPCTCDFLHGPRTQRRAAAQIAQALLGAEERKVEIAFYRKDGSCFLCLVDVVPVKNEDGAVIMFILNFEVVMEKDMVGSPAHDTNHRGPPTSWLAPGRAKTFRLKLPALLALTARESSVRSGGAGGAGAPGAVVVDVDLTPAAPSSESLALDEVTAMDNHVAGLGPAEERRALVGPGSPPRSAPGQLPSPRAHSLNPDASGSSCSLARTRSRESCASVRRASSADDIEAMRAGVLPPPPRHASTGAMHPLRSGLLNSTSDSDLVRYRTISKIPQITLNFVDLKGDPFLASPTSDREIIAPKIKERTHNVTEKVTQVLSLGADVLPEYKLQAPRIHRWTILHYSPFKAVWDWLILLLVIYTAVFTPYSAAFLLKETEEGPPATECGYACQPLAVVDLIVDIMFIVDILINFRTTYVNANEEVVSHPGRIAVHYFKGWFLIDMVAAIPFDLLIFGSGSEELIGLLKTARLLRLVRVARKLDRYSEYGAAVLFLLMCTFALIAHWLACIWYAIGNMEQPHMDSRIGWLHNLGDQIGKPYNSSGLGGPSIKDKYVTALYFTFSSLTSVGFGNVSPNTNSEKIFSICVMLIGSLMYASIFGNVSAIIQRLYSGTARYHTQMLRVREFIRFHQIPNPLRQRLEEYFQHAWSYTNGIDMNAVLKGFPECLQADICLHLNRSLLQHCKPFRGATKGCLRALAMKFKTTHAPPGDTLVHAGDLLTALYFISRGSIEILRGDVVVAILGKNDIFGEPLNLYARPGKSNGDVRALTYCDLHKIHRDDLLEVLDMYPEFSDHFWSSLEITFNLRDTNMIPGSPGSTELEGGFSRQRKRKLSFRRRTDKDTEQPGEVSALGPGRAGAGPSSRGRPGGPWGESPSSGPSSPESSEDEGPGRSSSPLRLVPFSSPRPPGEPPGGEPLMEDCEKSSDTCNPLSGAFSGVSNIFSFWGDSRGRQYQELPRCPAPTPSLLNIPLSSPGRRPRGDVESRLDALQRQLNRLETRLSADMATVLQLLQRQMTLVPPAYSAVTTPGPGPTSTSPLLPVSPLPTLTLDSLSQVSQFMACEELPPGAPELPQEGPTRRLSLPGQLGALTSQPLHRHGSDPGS
Method in brief: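 In this thallium-flux screen, overnight-cultured U2OS cells bearing the channel are dye-loaded in darkness for an hour, rested 10 min at room temperature, and then monitored kinetically at 480/540 nm for two minutes post-stimulus.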

[12] = biological target: Cytochrome P450 3A4 (Homo sapiens) (UniProt P08684); experiment: Cytochrome P450 Family 3 Subfamily A Member 4 (CYP3A4) small molecule antagonists: luciferase reporter qHTS assay (AID 1671201); also: nearly all actives have a fitted effect of over 50% in size; also: potency is read from the fitted curve at half-maximal effect
Sequence of Cytochrome P450 3A4 (Homo sapiens) (P08684 whole entry, looked up): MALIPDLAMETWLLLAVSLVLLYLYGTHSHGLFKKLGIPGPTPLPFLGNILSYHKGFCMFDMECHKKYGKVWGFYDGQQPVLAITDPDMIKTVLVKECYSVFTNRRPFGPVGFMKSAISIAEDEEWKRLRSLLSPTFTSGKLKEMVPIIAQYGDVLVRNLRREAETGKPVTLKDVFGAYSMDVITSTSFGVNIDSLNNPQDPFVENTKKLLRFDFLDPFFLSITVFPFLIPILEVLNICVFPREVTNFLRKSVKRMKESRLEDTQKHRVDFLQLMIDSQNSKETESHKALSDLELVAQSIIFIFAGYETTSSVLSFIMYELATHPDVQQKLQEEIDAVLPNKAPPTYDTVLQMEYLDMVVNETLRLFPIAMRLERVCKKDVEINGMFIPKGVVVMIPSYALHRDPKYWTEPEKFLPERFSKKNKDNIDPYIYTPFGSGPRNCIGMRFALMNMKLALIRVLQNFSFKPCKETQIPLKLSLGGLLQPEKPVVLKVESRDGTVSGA
Method in brief: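 CYP3A4 activity was followed with a P450-Glo proluciferin substrate. Test compounds in DMSO were preincubated 10 min; NADPH regeneration then ran 1 h, and light output was read 20 min after detection reagent.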

[13] = biological target: Cytochrome P450 1A2 (Homo sapiens) (UniProt P05177); experiment: Cytochrome P450 Family 1 Subfamily A Member 2 (CYP1A2) small molecule antagonists: luciferase reporter qHTS assay (AID 1671199); also: nearly all actives have a fitted effect of over 50% in size; also: potency is read from the fitted curve at half-maximal effect
Sequence of Cytochrome P450 1A2 (Homo sapiens) (P05177 whole entry, looked up): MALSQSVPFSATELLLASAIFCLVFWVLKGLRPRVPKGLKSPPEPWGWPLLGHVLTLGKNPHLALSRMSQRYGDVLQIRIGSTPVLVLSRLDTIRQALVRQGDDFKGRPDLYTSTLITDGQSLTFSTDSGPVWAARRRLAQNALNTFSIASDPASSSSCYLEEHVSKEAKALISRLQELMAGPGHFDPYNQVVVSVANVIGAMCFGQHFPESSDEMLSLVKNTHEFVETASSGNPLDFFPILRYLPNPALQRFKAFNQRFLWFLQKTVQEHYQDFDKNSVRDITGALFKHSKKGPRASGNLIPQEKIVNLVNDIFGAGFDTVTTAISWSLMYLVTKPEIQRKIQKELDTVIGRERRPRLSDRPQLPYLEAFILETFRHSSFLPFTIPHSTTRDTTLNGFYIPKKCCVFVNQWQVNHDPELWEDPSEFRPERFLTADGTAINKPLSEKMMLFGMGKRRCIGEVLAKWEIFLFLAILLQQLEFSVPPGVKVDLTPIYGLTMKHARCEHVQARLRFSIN
Method in brief: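 P450-Glo CYP1A2, 1536-well qHTS: enzyme/proluciferin substrate + cpd (DMSO), 10 min RT; NADPH regen, 1 h RT; detection reagent, 20 min; luminescence, RLU.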

[14] = biological target: Thyrotropin-releasing hormone receptor (Homo sapiens) (UniProt P34981); experiment: qHTS assay to identify small molecule antagonists of the thyrotropin-releasing hormone receptor (TRHR) signaling pathway (AID 1346877; active = well fitted inhibition curve with a large enough effect in the repeat runs, not every such curve was filed as active; also: series mostly up to about 51 µM)
Sequence of Thyrotropin-releasing hormone receptor (Homo sapiens) (P34981 whole entry, looked up): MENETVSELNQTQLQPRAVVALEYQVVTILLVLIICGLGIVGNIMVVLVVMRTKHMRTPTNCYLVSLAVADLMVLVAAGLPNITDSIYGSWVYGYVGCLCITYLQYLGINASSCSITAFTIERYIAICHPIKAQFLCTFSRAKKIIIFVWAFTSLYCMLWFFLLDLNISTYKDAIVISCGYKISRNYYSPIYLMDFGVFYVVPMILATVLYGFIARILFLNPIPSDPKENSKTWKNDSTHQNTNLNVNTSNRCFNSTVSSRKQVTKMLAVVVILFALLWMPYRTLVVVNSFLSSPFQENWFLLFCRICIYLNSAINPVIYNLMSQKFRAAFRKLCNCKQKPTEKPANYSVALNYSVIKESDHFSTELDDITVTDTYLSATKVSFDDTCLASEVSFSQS
Method in brief: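 Intracellular calcium fluorescence, read kinetically every second over 3 min, reports TRH-evoked signalling in HEK293 cells carrying TRHR. Test compounds were added 5 min ahead of a 1 nM TRH challenge.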

[15] = biological target: Thyrotropin-releasing hormone receptor (Homo sapiens) (UniProt P34981); experiment: qHTS assay to identify small molecule agonists of the thyrotropin-releasing hormone receptor (TRHR) signaling pathway (AID 1346891; calls by dose curve; also: series mostly up to about 58 µM)
Method in brief: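 Readout was intracellular calcium fluorescence in TRHR-Hek293 cells. Cells were incubated 18 h, dye-loaded 2 h at 37 °C, and treated with compound in agonist mode.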

[16] = biological target: Nuclear receptor subfamily 1 group I member 2 (Rattus norvegicus) (UniProt Q9R1A7); experiment: Rat pregnane X receptor (rPXR) activation by small molecules, qHTS assay (AID 1346983); settings: rPXR luciferase reporter cells, One-Glo luminescence, 24 h; hits give high values; also: nearly all actives have a fitted effect of over 20% in size
Sequence of Nuclear receptor subfamily 1 group I member 2 (Rattus norvegicus) (Q9R1A7 whole entry, looked up): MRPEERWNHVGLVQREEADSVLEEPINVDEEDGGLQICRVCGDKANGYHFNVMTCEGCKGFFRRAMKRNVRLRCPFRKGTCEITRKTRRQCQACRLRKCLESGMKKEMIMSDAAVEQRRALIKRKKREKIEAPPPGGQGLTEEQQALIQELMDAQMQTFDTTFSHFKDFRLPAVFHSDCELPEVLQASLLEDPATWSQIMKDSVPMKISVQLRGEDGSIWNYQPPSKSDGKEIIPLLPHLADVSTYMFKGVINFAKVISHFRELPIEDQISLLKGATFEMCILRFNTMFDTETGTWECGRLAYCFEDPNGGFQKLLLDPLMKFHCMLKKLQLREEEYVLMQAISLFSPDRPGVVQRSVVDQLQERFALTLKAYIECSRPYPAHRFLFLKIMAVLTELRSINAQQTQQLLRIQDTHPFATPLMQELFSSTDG
Method in brief: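 Cell-based rPXR luciferase reporter assay, 2,000 cells per well, rested 5hr at 37 C before compound addition in DMSO, then 24 hr at 37 C. One-Glo reagent was added and luminescence read after 30 min at room temperature.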

Compound: C=C(C)[C@@H]1CC=C(C)CC1
- outcome [1]: inactive
- outcome [2]: inactive
- outcome [3]: inactive
- Potency [4]: inactive
- outcome [5]: inactive
- outcome [6]: inactive
- Potency [7]: inactive
- Potency [8]: inactive
- Potency [9]: inactive
- Potency [10]: inactive
- Potency [11]: inactive
- Potency [12]: inactive

Compound: C=CCCCC
- outcome [1]: inactive
- outcome [2]: inactive
- outcome [3]: inactive
- Potency [4]: inactive
- outcome [6]: inactive
- Potency [7]: inactive
- Potency [8]: inactive
- Potency [10]: inactive
- Potency [13]: inactive
- Potency [11]: inactive
- Potency [12]: inactive

Compound: O=C1OCCO1
- outcome [14]: inactive
- outcome [15]: inactive
- outcome [2]: inactive
- Potency [4]: inactive
- outcome [5]: inactive
- outcome [6]: inactive
- Potency [7]: inactive
- Potency [8]: inactive
- Potency [10]: inactive
- Potency [13]: 42.2 µM (active)
- Potency [11]: inactive
- Potency [12]: inactive

Compound: Cc1ccnc(N)c1
- outcome [1]: inactive
- outcome [2]: inactive
- outcome [3]: inactive
- outcome [5]: inactive
- Potency [7]: inactive
- Potency [8]: inactive
- Potency [10]: inactive
- Potency [13]: inactive
- Potency [11]: inactive
- Potency [12]: inactive

Compound: CC(N)CCCC(C)(C)O (centres undefined)
- outcome [1]: inactive
- outcome [2]: inactive
- outcome [3]: inactive
- Potency [4]: inactive
- outcome [5]: inactive
- outcome [6]: inactive
- max activation [16]: -1.43%
- Potency [9]: inactive
- Potency [10]: inactive
- Potency [13]: inactive
- Potency [11]: inactive

Compound: CC/C(C)=N\O[Si](C)(O/N=C(\C)CC)O/N=C(\C)CC
- outcome [1]: inactive
- outcome [2]: inactive
- outcome [3]: inactive
- Potency [4]: inactive
- outcome [5]: inactive
- Potency [7]: inactive
- Potency [8]: 32.1 µM (active)
- Potency [13]: 40.5 µM (active)
- Potency [11]: inactive
- Potency [12]: 12.8 µM (active)

Compound: Cc1c(Cl)cccc1Cl
- outcome [1]: inactive
- outcome [2]: inactive
- outcome [3]: inactive
- Potency [4]: inactive
- outcome [5]: inactive
- outcome [6]: inactive
- Potency [7]: inactive
- Potency [8]: inactive
- Potency [9]: inactive
- Potency [10]: inactive
- Potency [11]: inactive
- Potency [12]: inactive

Compound: O=C1CCC(=O)N1Cl
- outcome [1]: inactive
- outcome [2]: inactive
- outcome [3]: inactive
- Potency [4]: inactive
- outcome [5]: inactive
- outcome [6]: inactive
- Potency [7]: inactive
- Potency [8]: inactive
- Potency [9]: inactive
- Potency [10]: inactive
- Potency [11]: inactive
- Potency [12]: inactive

Compound: CCCCCCCCCCCCCCCCCC#N
- outcome [1]: inactive
- outcome [2]: inactive
- outcome [3]: inactive
- Potency [4]: inactive
- outcome [5]: inactive
- outcome [6]: inactive
- Potency [7]: inactive
- Potency [10]: inactive
- Potency [13]: inactive
- Potency [11]: inactive
- Potency [12]: inactive

Compound: c1ccc2cnccc2c1
- outcome [1]: inactive
- outcome [2]: inactive
- outcome [3]: inactive
- Potency [4]: inactive
- outcome [5]: inactive
- outcome [6]: inactive
- Potency [8]: 35.6 µM (active)
- Potency [9]: inactive
- Potency [10]: inactive
- Potency [11]: inactive

Compound: C=C(C)c1cccc(C(C)(C)N=C=O)c1
- outcome [1]: inactive
- outcome [2]: inactive
- outcome [3]: inactive
- Potency [4]: inactive
- outcome [5]: inactive
- outcome [6]: inactive
- Potency [7]: 4.33 µM (active)
- Potency [9]: 17.8 µM (active)
- Potency [10]: 15.9 µM (active)
- Potency [11]: inactive
- Potency [12]: 2.83 µM (active)

Compound: COc1ccc(CCO)cc1
- outcome [1]: inactive
- outcome [2]: inactive
- Potency [4]: inactive
- outcome [5]: inactive
- outcome [6]: inactive
- Potency [7]: inactive
- Potency [8]: inactive
- Potency [9]: 71 µM (active)
- Potency [10]: 79.6 µM (active)
- Potency [13]: 63.3 µM (active)
- Potency [11]: inactive
- Potency [12]: inactive
